Set-up in all cases: species or system human, MV4-11 + K-562 + COLO205 + SK-N-BE2 + OVCAR-8
One assay has as its system CIT. The note with it: read-out: apparent Kd; compound concentrations:100 nM and 1000 nM (sheet 'Samples'); n = 1.
The next assay has as its system CSNK1A1. The note with it: read-out: apparent Kd; compound concentrations:100 nM and 1000 nM (sheet 'Samples'); n = 1.
The subject of another assay is CSNK1D. The settings on record: read-out: apparent Kd; compound concentrations:100 nM and 1000 nM (sheet 'Samples'); n = 1.
The subject of another assay is CSNK1E. The note with it: read-out: apparent Kd; compound concentrations:100 nM and 1000 nM (sheet 'Samples'); n = 1.
A further assay has as its system MAPK14. The note with it: read-out: apparent Kd, n = 1.
The test system of the next assay is MAPK9. The note with it: read-out: apparent Kd; compound concentrations:100 nM and 1000 nM (sheet 'Samples'); n = 1.
A further assay deals with MAPKAPK2. The note with it: read-out: apparent Kd; compound concentrations:100 nM and 1000 nM (sheet 'Samples'); n = 1.
The next assay concerns PIK3CD. The note with it: read-out: apparent Kd; compound concentrations:100 nM and 1000 nM (sheet 'Samples'); n = 1.
The test system of a further assay is PKN3. The note with it: read-out: apparent Kd; compound concentrations:100 nM and 1000 nM (sheet 'Samples'); n = 1.
Another assay concerns PRKX. The note with it: read-out: apparent Kd; compound concentrations:100 nM and 1000 nM (sheet 'Samples'); n = 1.
The next assay has as its system PSMC3. The note with it: read-out: apparent Kd; compound concentrations:100 nM and 1000 nM (sheet 'Samples'); n = 1.
For another assay, the system named is RIPK2. The note with it: read-out: apparent Kd; compound concentrations:100 nM and 1000 nM (sheet 'Samples'); n = 1.
Another assay has as its system SIK3. The note with it: read-out: apparent Kd; compound concentrations:100 nM and 1000 nM (sheet 'Samples'); n = 1.
Another assay relates to TGFBR2. The note with it: read-out: apparent Kd; compound concentrations:100 nM and 1000 nM (sheet 'Samples'); n = 1.
In a further assay the test system is COX5A. The settings on record: read-out: apparent Kd; compound concentrations:100 nM and 1000 nM (sheet 'Samples'); n = 1.
The subject of a further assay is DDR2. The note with it: read-out: apparent Kd; compound concentrations:100 nM and 1000 nM (sheet 'Samples'); n = 1.
The test system of another assay is GAK. The note with it: read-out: apparent Kd; compound concentrations:100 nM and 1000 nM (sheet 'Samples'); n = 1.
A further assay concerns MAP2K2. The note with it: read-out: apparent Kd; compound concentrations:100 nM and 1000 nM (sheet 'Samples'); n = 1.
Another assay concerns MAPK10. The settings on record: read-out: apparent Kd; compound concentrations:100 nM and 1000 nM (sheet 'Samples'); n = 1.
The next assay concerns MAPK11. The settings on record: read-out: apparent Kd; compound concentrations:100 nM and 1000 nM (sheet 'Samples'); n = 1.
A further assay has as its system NLK. The settings on record: read-out: apparent Kd; compound concentrations:100 nM and 1000 nM (sheet 'Samples'); n = 1.
In the next assay the test system is NNT. The note with it: read-out: apparent Kd; compound concentrations:100 nM and 1000 nM (sheet 'Samples'); n = 1.
In a further assay the test system is PIP4K2C. The note with it: read-out: apparent Kd; compound concentrations:100 nM and 1000 nM (sheet 'Samples'); n = 1.
The subject of a further assay is PRKD2. The settings on record: read-out: apparent Kd; compound concentrations:100 nM and 1000 nM (sheet 'Samples'); n = 1.
Another assay concerns TGFBR1. The note with it: read-out: apparent Kd; compound concentrations:100 nM and 1000 nM (sheet 'Samples'); n = 1.

Each structure is given as a SMILES string. Like-named read-outs stand apart in the source and are kept apart here.

For the compound `Fc1ccc(-c2nc[nH]c2-c2ccncc2)cc1` [SB-217360], the potency estimated from few doses in the assay on CIT is 926 nM; in the assay with CSNK1A1, 98 nM; with CSNK1D, 40.5 nM; with CSNK1E, 623 nM; with MAPK14 (compound concentrations: 100 nM and 1000 nM (sheet 'Samples'), CATDS: 6.0932890746218903E-2) it was 445 nM; in the assay with MAPK9, 526 nM. Besides, the potency estimated from few doses was 83.8 nM in the assay on MAPKAPK2; 114 nM in the assay on PIK3CD; 212 nM in the assay on PKN3; 77.5 nM in the assay with PRKX; 1190 nM in the assay with PSMC3; 99.5 nM in the assay on RIPK2. Moreover, the potency estimated from few doses in the assay on SIK3 is 1440 nM; with TGFBR2, 1140 nM.
Consider `CN1CCC(n2cnc(-c3ccc(F)cc3)c2-c2ccnc(N)n2)CC1` [SB-220455], for which the potency estimated from few doses with CIT was 230 nM; in the assay on COX5A, 656 nM; in the assay on CSNK1A1, 24.7 nM; in the assay on CSNK1D, 2.26 nM; in the assay on CSNK1E, 5.87 nM; in the assay on DDR2 it was 578 nM. Moreover, the potency estimated from few doses in the assay with GAK was 1350 nM; in the assay with MAP2K2, 185 nM; with MAPK10 it was 784 nM; in the assay with MAPK11, 1130 nM; in the assay with MAPK14 (compound concentrations:100 nM and 1000 nM (sheet 'Samples')), 22 nM; in the assay on MAPK9, 450 nM. In addition, the potency estimated from few doses in the assay with MAPKAPK2 was 3.88 nM; with NLK, 81.5 nM; in the assay with NNT, 1290 nM; with PIP4K2C, 2310 nM; in the assay on PKN3, 1520 nM; in the assay with PRKD2 it was 1580 nM. The figures for the potency estimated from few doses in the assay on PSMC3, in the assay with RIPK2 and in the assay with TGFBR1 were 1920 nM, 246 nM and 2020 nM, respectively.
